Source: paper PMC12820563, “FoxP3 forms a head-to-head dimer in vivo and stabilizes its multimerization on adjacent microsatellites”
Whole data set: some 16,000 sequences, median “rpm ratio (pull-down/input)” near 0.5, cut for the highest 2% near 5.5. The entries come from a sample that favours the highest values as a whole.

biological target: T1, MBP-FoxP3dN (Mus musculus, UniProt Q99JB6 188-423); test: PD-seq (MBP pull-down with sequencing); 20 mM Tris-HCl pH 7.5, 100 mM NaCl, 1.5 mM MgCl2, 0.4 uM protein, 0.1 uM dsDNA library, 30 min, room temperature, amylose pull-down; high values mean tight binding; details: protein: recombinant; tags: His6-MBP; chain copies: 2; dsDNA, one strand shown
T1 sequence: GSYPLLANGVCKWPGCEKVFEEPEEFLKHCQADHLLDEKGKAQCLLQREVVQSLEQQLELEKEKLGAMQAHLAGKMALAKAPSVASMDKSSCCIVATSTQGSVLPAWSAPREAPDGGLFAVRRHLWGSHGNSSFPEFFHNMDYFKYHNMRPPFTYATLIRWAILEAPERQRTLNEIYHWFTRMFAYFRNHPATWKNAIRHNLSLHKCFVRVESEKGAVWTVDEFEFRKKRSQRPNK
Method in brief: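 Binding is the reads-per-million enrichment of pull-down relative to input, pooled across replicates. For this, 0.4 µM His6-MBP-tagged mouse FoxP3 or FoxP1 fragment lacking the N-terminus, made in E. coli, was incubated with 0.1 µM Klenow-filled double-stranded degenerate DNA library for 30 min at room temperature in Tris pH 7.5 buffer with NaCl and MgCl2. Complexes bound to amylose resin were washed three times before proteinase K released the DNA for PCR barcoding and Illumina sequencing.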

Sequence	binding signal
GATGATTGTTCTCCCAGCTGATGAATTATGAAATTCGAGTAAACAAATTTTCCTAATCTTTCTGTTCAAGCGCCATCTAC	0.632 RPM ratio (pull-down/input)
GATGATTGTTCTCCCAGCTGATGAATTGTAATCTTCGAGTAAACAAATTTTCCTAATCTTTCTGTTCAAGCGCCATCTAC	0.84 RPM ratio (pull-down/input)
GATGATTGTTCTCCCAGCTGATGAATTCGTTGTGTCGAGTAAACAAATTTTCCTAATCTTTCTGTTCAAGCGCCATCTAC	5.69 RPM ratio (pull-down/input)
GATGATTGTTCTCCCAGCTGATGAATTATTATGTTCGAGTAAACAAATTTTCCTAATCTTTCTGTTCAAGCGCCATCTAC	1.3 RPM ratio (pull-down/input)
GATGATTGTTCTCCCAGCTGATGAATTCTCGCATTCGAGTAAACAAATTTTCCTAATCTTTCTGTTCAAGCGCCATCTAC	5.82 RPM ratio (pull-down/input)
GATGATTGTTCTCCCAGCTGATGAATTCCTCGTATCGAGTAAACAAATTTTCCTAATCTTTCTGTTCAAGCGCCATCTAC	0.403 RPM ratio (pull-down/input)
GATGATTGTTCTCCCAGCTGATGAATTTGCAGTATCGAGTAAACAAATTTTCCTAATCTTTCTGTTCAAGCGCCATCTAC	1.49 RPM ratio (pull-down/input)
GATGATTGTTCTCCCAGCTGATGAATTGGAAGCCTCGAGTAAACAAATTTTCCTAATCTTTCTGTTCAAGCGCCATCTAC	0.359 RPM ratio (pull-down/input)
GATGATTGTTCTCCCAGCTGATGAATTACGTACATCGAGTAAACAAATTTTCCTAATCTTTCTGTTCAAGCGCCATCTAC	0.647 RPM ratio (pull-down/input)
GATGATTGTTCTCCCAGCTGATGAATTTGTCGTGTCGAGTAAACAAATTTTCCTAATCTTTCTGTTCAAGCGCCATCTAC	5.6 RPM ratio (pull-down/input)
GATGATTGTTCTCCCAGCTGATGAATTTCTAATCTCGAGTAAACAAATTTTCCTAATCTTTCTGTTCAAGCGCCATCTAC	0.288 RPM ratio (pull-down/input)
GATGATTGTTCTCCCAGCTGATGAATTGTCTGTATCGAGTAAACAAATTTTCCTAATCTTTCTGTTCAAGCGCCATCTAC	0.624 RPM ratio (pull-down/input)
GATGATTGTTCTCCCAGCTGATGAATTCGTGTATTCGAGTAAACAAATTTTCCTAATCTTTCTGTTCAAGCGCCATCTAC	2.95 RPM ratio (pull-down/input)
GATGATTGTTCTCCCAGCTGATGAATTAGATAGCTCGAGTAAACAAATTTTCCTAATCTTTCTGTTCAAGCGCCATCTAC	0.537 RPM ratio (pull-down/input)
GATGATTGTTCTCCCAGCTGATGAATTGTTTTATTCGAGTAAACAAATTTTCCTAATCTTTCTGTTCAAGCGCCATCTAC	1.66 RPM ratio (pull-down/input)
GATGATTGTTCTCCCAGCTGATGAATTCTCTTGCTCGAGTAAACAAATTTTCCTAATCTTTCTGTTCAAGCGCCATCTAC	0.273 RPM ratio (pull-down/input)

Sequence	binding signal
GATGATTGTTCTCCCAGCTGATGAATTGTTAACTTCGAGTAAACAAATTTTCCTAATCTTTCTGTTCAAGCGCCATCTAC	0.587 RPM ratio (pull-down/input)
GATGATTGTTCTCCCAGCTGATGAATTGAATGATTCGAGTAAACAAATTTTCCTAATCTTTCTGTTCAAGCGCCATCTAC	0.737 RPM ratio (pull-down/input)
GATGATTGTTCTCCCAGCTGATGAATTTGAGTAGTCGAGTAAACAAATTTTCCTAATCTTTCTGTTCAAGCGCCATCTAC	0.778 RPM ratio (pull-down/input)
GATGATTGTTCTCCCAGCTGATGAATTTTGTGATTCGAGTAAACAAATTTTCCTAATCTTTCTGTTCAAGCGCCATCTAC	5.26 RPM ratio (pull-down/input)
GATGATTGTTCTCCCAGCTGATGAATTGTGGACCTCGAGTAAACAAATTTTCCTAATCTTTCTGTTCAAGCGCCATCTAC	0.571 RPM ratio (pull-down/input)
GATGATTGTTCTCCCAGCTGATGAATTGTATCCTTCGAGTAAACAAATTTTCCTAATCTTTCTGTTCAAGCGCCATCTAC	1.61 RPM ratio (pull-down/input)
GATGATTGTTCTCCCAGCTGATGAATTGAATTGATCGAGTAAACAAATTTTCCTAATCTTTCTGTTCAAGCGCCATCTAC	0.917 RPM ratio (pull-down/input)
GATGATTGTTCTCCCAGCTGATGAATTCTGTGCCTCGAGTAAACAAATTTTCCTAATCTTTCTGTTCAAGCGCCATCTAC	1.19 RPM ratio (pull-down/input)
GATGATTGTTCTCCCAGCTGATGAATTGTTCAACTCGAGTAAACAAATTTTCCTAATCTTTCTGTTCAAGCGCCATCTAC	0.485 RPM ratio (pull-down/input)
GATGATTGTTCTCCCAGCTGATGAATTTACGTCGTCGAGTAAACAAATTTTCCTAATCTTTCTGTTCAAGCGCCATCTAC	0.839 RPM ratio (pull-down/input)
GATGATTGTTCTCCCAGCTGATGAATTGCATCCTTCGAGTAAACAAATTTTCCTAATCTTTCTGTTCAAGCGCCATCTAC	5.53 RPM ratio (pull-down/input)
GATGATTGTTCTCCCAGCTGATGAATTGCCATCTTCGAGTAAACAAATTTTCCTAATCTTTCTGTTCAAGCGCCATCTAC	1.07 RPM ratio (pull-down/input)
GATGATTGTTCTCCCAGCTGATGAATTCGCCATTTCGAGTAAACAAATTTTCCTAATCTTTCTGTTCAAGCGCCATCTAC	1.75 RPM ratio (pull-down/input)
GATGATTGTTCTCCCAGCTGATGAATTAAGACGATCGAGTAAACAAATTTTCCTAATCTTTCTGTTCAAGCGCCATCTAC	0.207 RPM ratio (pull-down/input)
GATGATTGTTCTCCCAGCTGATGAATTGCGAGGGTCGAGTAAACAAATTTTCCTAATCTTTCTGTTCAAGCGCCATCTAC	0.611 RPM ratio (pull-down/input)
